Sampled rows, rich in hits. Any-hit rate of the full collection: about 2%.
KCNH2 3.1 block – qHTS for Inhibitors of KCHN2 3.1: Mutant qHTS | 340,000 tested, 0.95% active | AID 720553, 2013 | U2OS KCNH2 3.1, thallium flux FluxOr; stronger effect = lower value | activity change, % (tested at about 1.8 µM);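 active = maximum activity change below -70%; inconclusive = maximum activity change from -70% to -50%; inactive = maximum activity change above -50%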;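 also: thallium influx rate constant from kinetic fluorescence after stimulation buffer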
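Kinetic fluorescence (2 min after stimulation buffer) measures Tl+ influx through KCNH2 3.1 expressed by viral transduction in U2OS cells; the rate constant is normalized against DMSO controls serving as positive and negative references.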
CtBP-E1A blk – qHTS Assay for Inhibitors of the CtBP/E1A Interaction; CtBP / adenovirus E1A interaction (AlphaScreen); AlphaScreen GST-E1A/His-CtBP binding, 1536-well; stronger effect = lower value; activity change, % (test concentration not listed); 340,000 tested, 0.49% active
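Protein mix (5X: 125 nM each GST-E1A, His-CtBP) was incubated with pinned compound 2 h at 37 deg C in dark, in 50 mM Tris pH 8.0 buffer with 300 mM NaCl. Glutathione donor and nickel acceptor beads followed; AlphaScreen signal read after 1 h.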
hERG WT inh – qHTS for Inhibitors of KCHN2 3.1: Wildtype qHTS; U2OS, BacMam KCNH2, thallium flux FluxOr; stronger effect = lower value; 340,000 tested, 0.37% active; activity change, % at 1.84 µM; Voltage-gated inwardly rectifying potassium channel KCNH2 (Homo sapiens), Q12809; AID 720551, 2013;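 active = maximum activity change below -70%; inconclusive = maximum activity change between -70% and -50%; inactive = maximum activity change above -50%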
Target sequence (Q12809 whole entry, looked up): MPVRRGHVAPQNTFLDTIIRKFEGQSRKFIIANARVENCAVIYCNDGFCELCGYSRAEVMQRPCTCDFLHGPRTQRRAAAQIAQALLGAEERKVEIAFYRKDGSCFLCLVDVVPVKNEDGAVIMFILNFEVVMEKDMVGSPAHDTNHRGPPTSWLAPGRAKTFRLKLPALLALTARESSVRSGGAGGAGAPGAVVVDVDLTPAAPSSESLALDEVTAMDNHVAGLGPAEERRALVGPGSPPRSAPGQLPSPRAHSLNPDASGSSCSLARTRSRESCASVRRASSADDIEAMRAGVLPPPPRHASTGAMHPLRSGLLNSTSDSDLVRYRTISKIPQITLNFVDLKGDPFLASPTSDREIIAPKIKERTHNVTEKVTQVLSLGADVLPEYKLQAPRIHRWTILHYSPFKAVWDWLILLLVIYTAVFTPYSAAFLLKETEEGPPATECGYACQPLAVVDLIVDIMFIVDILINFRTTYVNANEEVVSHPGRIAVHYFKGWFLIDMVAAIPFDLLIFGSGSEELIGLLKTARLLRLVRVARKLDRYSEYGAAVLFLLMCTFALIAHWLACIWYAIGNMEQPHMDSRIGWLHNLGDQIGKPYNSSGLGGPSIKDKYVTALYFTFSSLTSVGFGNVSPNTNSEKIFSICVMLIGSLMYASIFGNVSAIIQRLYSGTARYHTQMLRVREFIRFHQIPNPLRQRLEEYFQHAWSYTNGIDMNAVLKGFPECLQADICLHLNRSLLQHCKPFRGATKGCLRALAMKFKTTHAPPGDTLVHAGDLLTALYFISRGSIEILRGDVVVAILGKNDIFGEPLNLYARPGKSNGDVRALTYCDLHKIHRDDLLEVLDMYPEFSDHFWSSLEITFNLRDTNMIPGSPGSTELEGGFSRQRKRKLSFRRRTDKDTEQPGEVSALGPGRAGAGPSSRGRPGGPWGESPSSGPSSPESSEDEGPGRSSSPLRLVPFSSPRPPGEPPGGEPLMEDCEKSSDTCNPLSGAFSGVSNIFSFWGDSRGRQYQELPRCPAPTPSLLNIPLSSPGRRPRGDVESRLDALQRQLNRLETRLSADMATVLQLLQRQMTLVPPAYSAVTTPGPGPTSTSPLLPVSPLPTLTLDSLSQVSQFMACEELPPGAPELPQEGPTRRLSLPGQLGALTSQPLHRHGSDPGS
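U2OS cells were transduced with wild-type KCNH2 virus (2.03 x 10^8 / mL) for 4 h at room temperature, then cultured overnight at 37 C. Thallium flux was read with FluxOr dye. Rate constants were normalized to DMSO controls.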
Six1-Eya2 blk – qHTS Assay for Inhibitors of the Six1/Eya2 Interaction; AlphaScreen GST-Six1/His-Eya2 binding, biochemical; stronger effect = lower value; 360,000 tested, 0.56% active; Homeobox protein SIX1 (Homo sapiens) + Protein phosphatase EYA2 (Homo sapiens), …; activity change, % (test concentration not listed)
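Homogeneous AlphaScreen proximity assay pairing GST-Six1 with His-tagged Eya2 (added as 5X mix: 250 nM and 500 nM) in 50 mM Tris pH 8.0, 300 mM NaCl, 1 mM TCEP. Glutathione donor and nickel acceptor beads; 1 h, 37 °C, dark.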
KDM4E inh – qHTS Assay for Inhibitors of Human Jumonji Domain Containing 2E (JMJD2E); JMJD2E catalytic domain, FDH-coupled NADH fluorescence (FDH is formaldehyde dehydrogenase); Lysine-specific demethylase 4E (Homo sapiens), B2RXH2; Potency, µM (series often up to 57.1 µM), for inactives: top-dose activity change, negative = inhibition, most hits filed as inhibitors; 230,000 tested, 1.6% active; active = well fitted inhibition curve with a large enough effect, not every such curve was filed as active; inconclusive = small, poorly fitted or top-dose-only effect, or another doubt; inactive = no such curve, though single readings can be large or run the other way;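 also: potency is read from the fitted curve at half-maximal effect; 0% = wells with enzyme and -100% = buffer wells without enzyme; nearly all actives have a fitted effect of over 50% in size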
* marks the source's active call; other numbers are inactive results; u = inconclusive; x = not tested or not shown. Rule as the data show it, unless noted: active = activity change below about -65%; inconclusive = mostly about -30% to -63%; inactive = weaker than that. Unless noted, % is scaled to controls: 0 for no effect and ±100 for the full control effect.

SMILES | KCNH2 3.1 block | CtBP-E1A blk | hERG WT inh | Six1-Eya2 blk | KDM4E inh
CCN(CC)c1ccc(C=Nc2ccc(N(C)C)cc2)c(O)c1 | -9.3 | u | -1.2 | u | -0.8%
Cc1cccc(NC(=S)c2nc3ccccc3s2)c1 | 9.7 | -80.7* | 24.3 | -75.4* | 2.0%
Cc1cc(C(=O)N/N=C/c2cc(Cl)cc([N+](=O)[O-])c2O)c2ccccc2n1 | 9.7 | -90.9* | -18.2 | -88.7* | 5.62µM*
COc1cccc(/C=N/NC(=O)COc2cccc3cccnc23)c1O | -0.8 | -79.9* | 4.9 | u | u
CSC1=C(C#N)C(C)C2=C(CC(C)(C)CC2=O)N1 (stereo not given) | -2.5 | 10.7 | -11.5 | 9.7 | -8.6%
COc1ccc(C)cc1NC(=O)CSc1nnc(-c2ccc(OC)c(OC)c2)n1N | 3.1 | -3.3 | -0.6 | 0.1 | 0.7%
Oc1c(CN2CCN(c3ccccc3)CC2)cc(Br)c2cccnc12 | -5.1 | -25.6 | 5.8 | -18.6 | u
O=C(NC1CCCCC1)c1cc(-c2ccc(F)cc2)on1 | -0.3 | 0.0 | 2.9 | 2.4 | x
O=C(Nc1ccccc1)c1ccc(-c2ccc(Br)cc2)o1 | -1.1 | 0.0 | 7.8 | 8.1 | u
Cc1ccc(C(=O)C2(C)C3c4cc(Br)ccc4OC(=O)C32C(=O)c2ccco2)cc1 (stereo not given) | -114.1* | -5.4 | -11.7 | -13.7 | -10.6%
COc1ccc(CN2CCN(Cc3cc4ccccc4o3)CC2CCO)cc1C (stereo not given) | -70.8* | -10.8 | -5.2 | -3.0 | x
CCn1c(C(=O)NCCCN2CCc3ccccc3C2)cc2sccc21 | -36.3 | -4.5 | 17.2 | -4.5 | 7.7%
CCOc1ccc(NCc2cccn2-c2nnc(N3CCC(C(=O)NCCCN4C(C)CCCC4C)CC3)s2)cc1 (stereo not given) | 13.2 | -22.6 | -228.0* | -22.8 | x
Oc1cc2c(cc1O)C1c3ccc(O)c(O)c3OCC1(O)C2 (stereo not given) | -13.0 | u | -9.0 | -17.1 | 0.708µM*
COc1ccc(C(=O)C2CCCN(Cc3cccn3-c3ccccn3)C2)c(OC)c1 (stereo not given) | -91.0* | -6.8 | -48.0 | -13.2 | 1.3%
O=C(CN1C2=NCCCN2c2ccccc21)c1ccc([N+](=O)[O-])cc1 | -74.4* | 0.9 | 5.3 | -0.5 | 0.4%
COc1ccc(CCNC(=O)C2CCN(S(=O)(=O)N3CCC4(CC3)OCCO4)CC2)cc1OC | -3.3 | 0.6 | -3.7 | 6.2 | -4.1%
Cc1ccc(-c2csc(Nc3ccccc3)[n+]2CCc2ccccc2)cc1 | 0.3 | x | -1.2 | -27.3 | -2.3%
CN(c1ccc(C(=O)NCCSC(C)(C)C)cc1)S(C)(=O)=O | 4.3 | -11.4 | 2.6 | 7.9 | 5.3%
CCCCCCCN1CCC(=O)N([C@H](CO)Cc2ccccc2)CC1 | -108.6* | 1.1 | u | -3.2 | x
CN=c1scc(-c2ccccc2F)n1/N=C/c1ccc(O)c(O)c1O | -11.9 | u | 2.8 | -74.5* | 10µM*
NC(c1csc(Nc2ccccn2)n1)c1ccccc1Cl (stereo not given) | x | -90.5* | x | -78.6* | x
Cc1cc(C)c(O)c(N)c1 | x | x | x | x | 15.8µM*
COc1ccc(F)cc1C(=O)C1CCCN(Cc2cccn2-c2ccccn2)C1 (stereo not given) | -85.9* | -5.8 | -70.9* | 3.1 | -19.9%
O=C(Oc1ccccc1F)C1CCN(C(=O)c2ccc(F)cc2)CC1 | 10.7 | 5.0 | -1.5 | -6.9 | x
SMILES | KCNH2 3.1 block | CtBP-E1A blk | hERG WT inh | Six1-Eya2 blk | KDM4E inh
Cc1cc(N2CCN(S(=O)(=O)c3ccccc3)CC2)c2ccccc2n1 | -42.6 | -8.6 | -109.3* | -1.1 | 5.9%
C=CCn1c2[n+](c3ccccc3c1=O)CCCCC2 | -113.2* | -3.2 | 12.4 | 2.9 | u
CCCCC(=O)NC(c1ccccc1)c1ccc2cccnc2c1O (stereo not given) | -3.2 | u | 0.3 | -66.3* | x
COc1ccc(C(=O)Nc2ccnc(-c3cccnc3)n2)cc1 | -17.8 | -11.8 | 0.5 | -1.4 | -11.9%
CCCCN(C(=O)COC(=O)CSc1ccc([N+](=O)[O-])cc1)c1c(N)n(CCC)c(=O)[nH]c1=O | -114.6* | 5.8 | -2.9 | 2.8 | x
COC(=O)c1ccc(N2CCc3ccccc32)c([N+](=O)[O-])c1 | 6.3 | -29.4 | 3.8 | -70.1* | x
COc1ccc(SC[C@H](Cc2ccccc2)N2CCN(C)CCC2=O)cc1 | -47.2 | -2.2 | 28.2 | -6.5 | -11.2%
N#Cc1ccc(C(=O)N2CCN(C(=O)C3CCCO3)CC2)cc1 (stereo not given) | -3.5 | -3.2 | -4.5 | 2.8 | x
CCCOc1ccc(C(=O)NC(=S)NNC(=O)c2c(-c3ccccc3)noc2C)cc1 | 17.4 | u | -9.9 | u | 11.2µM*
Cc1c(C(=O)O/N=C(\N)c2ccccn2)cccc1[N+](=O)[O-] | -8.1 | -15.3 | -9.9 | -24.6 | -3.4%
O=S(=O)(c1ccccc1)N1CCN(c2ccnc3cc(Cl)ccc23)CC1 | u | x | -9.6 | -1.5 | u
CCc1cccc2c1NC(=O)C21N2CCCC2C(C(=O)c2ccc3ccccc3c2)C12C(=O)Nc1ccccc12 (stereo not given) | -112.5* | -3.5 | -2.0 | -14.1 | u
Cn1nnnc1SCc1ccc(C(=O)Nc2nccs2)cc1 | -25.2 | -79.7* | -4.5 | -70.4* | 2.6%
COC(=O)c1ccc(NC(=O)CSc2nc3ncccc3[nH]2)cc1 | 10.6 | 0.0 | 2.3 | 6.0 | 0.2%
NC(c1csc(Nc2cnccn2)n1)c1ccccc1Cl (stereo not given) | x | -75.5* | x | -66.9* | x
O=S1(=O)CCO[C@H]2Cc3ccccc3[C@H]2N1Cc1cccc(F)c1 | -4.3 | -12.5 | -0.8 | 0.2 | x
O=C(NC1CCN(Cc2ccc3ccccc3c2)CC1)c1ccccc1 | -79.3* | 11.6 | 0.7 | 4.4 | x
CCCN1CCC(=O)N([C@H](COc2ccccc2)CC(C)C)CC1 | -5.8 | 6.7 | 32.2 | -3.7 | x
CC(=O)c1nc(-c2ccccc2)sc1C | -10.5 | 8.7 | -12.5 | 2.5 | -4.2%
Cc1ccc(C(=O)n2c(-c3ccccc3)cnc2SCC(=O)Nc2ccccc2)cc1 | -4.3 | -14.0 | -8.1 | -16.5 | -16.3%
COc1cc(C(=O)NC2CCN(Cc3ccccc3)CC2)cc(Cl)c1OC | -89.9* | x | 17.4 | -3.2 | x
O=c1cc(-c2ccccc2)oc2ccccc12 | -3.9 | 4.5 | -1.7 | 1.9 | x
Cc1ccc(CN2CCN(CC(=O)N=Nc3c(O)[nH]c4ccccc34)CC2)cc1 | -71.6* | 1.6 | u | -5.5 | -2.6%
C/C(=N\Nc1ncc(Cl)cc1Cl)c1ccccn1 | 10.8 | -66.2* | -15.4 | -86.9* | 0.8%
